# Shiga toxin inh: inhibitors of Shiga toxin in Vero cells; 290,000 compounds, 9.2% hits; AID 2315; Vero cells, Shiga toxin protein synthesis inhibition reporter; inhibition, % at 38.7 µM; in the data active means inhibition mostly above about 28%, no sharp cut-off; inactive means mostly below about 43%; further: 0% is about no effect
# Pf growth 48h: inhibits P. falciparum growth in the first generation, 48 h; P. falciparum luciferase growth in erythrocytes, 48 h; Potency, µM (doses to about 28.7 µM), inactives show at the top dose activity change, negative = inhibition, usual class: inhibitors; 310,000 compounds, 5.9% hits; AID 504832; further: potency means the concentration at half of the fitted maximal effect; on the % scale 0 is the no-effect control and ±100 the full control effect
#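 Cell-based growth assay: transgenic P. falciparum expressing firefly luciferase, cultured in red cells within RPMI 1640 containing 0.5% w/v Albumax, 24 mM bicarbonate and gentamycin. A drop in luciferase activity indicates inhibition.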
# LmPK inh: blocks Leishmania mexicana pyruvate kinase activity | Q27686 | purified LmPK, Kinase-Glo ATP luminescence, 1 h | Potency, µM (top dose mostly 57.5 µM), inactives show at the highest dose activity change, negative = inhibition, usual class: inhibitors | 290,000 compounds, 0.37% hits | AID 1721; further: potency means the concentration at half of the fitted maximal effect; on the % scale 0 is the no-effect control and ±100 the full control effect
# Target sequence (Q27686 whole entry, looked up): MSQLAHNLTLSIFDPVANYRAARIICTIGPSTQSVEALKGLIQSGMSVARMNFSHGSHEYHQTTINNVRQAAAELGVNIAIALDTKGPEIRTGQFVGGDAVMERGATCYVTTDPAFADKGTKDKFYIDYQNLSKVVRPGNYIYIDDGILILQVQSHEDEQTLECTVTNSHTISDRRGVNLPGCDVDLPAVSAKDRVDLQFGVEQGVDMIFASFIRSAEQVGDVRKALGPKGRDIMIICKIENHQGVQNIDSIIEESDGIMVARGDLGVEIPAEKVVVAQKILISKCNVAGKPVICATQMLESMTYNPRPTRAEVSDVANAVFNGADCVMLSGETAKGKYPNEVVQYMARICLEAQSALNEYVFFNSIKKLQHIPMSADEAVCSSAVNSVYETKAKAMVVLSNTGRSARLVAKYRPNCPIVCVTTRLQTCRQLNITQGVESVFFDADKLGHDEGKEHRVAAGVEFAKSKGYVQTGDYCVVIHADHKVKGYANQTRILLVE
#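 Kinase-Glo luminescence read after 1 h RT reaction of 0.1 nM LmPK with 0.5 mM PEP and 0.1 mM ADP. Activity scaled between uninhibited and enzyme-free controls.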
# CHX counter: affects cycloheximide protein synthesis inhibition readout, counter-screen; cell reporter, cycloheximide protein synthesis inhibition counterscreen; max response, %; 300,000 compounds, 12% hits; in the data active means max response mostly above about 13%, no sharp cut-off; inactive means mostly below about 14%; further: read at 38.3 µM for the half of the compounds with a filed dose; 0% is about no effect
# Pf growth 96h: P. falciparum growth inhibition at 96 hours. P. falciparum luciferase reporter growth, 96 h. Potency, µM (top dose mostly 28.7 µM), without a hit: top-dose activity change, negative = inhibition, hits mostly inhibitors. 320,000 compounds, 6.9% hits. AID 504834; further: potency means the concentration at half of the fitted maximal effect; on the % scale 0 is the no-effect control and ±100 the full control effect
#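 Cell-based qHTS: luciferase-tagged P. falciparum in erythrocytes (2% hematocrit, 0.05% parasitemia final) incubated with compounds for 96 hours, 37 C, 5% CO2; luciferase detection reagent then added and luminescence measured.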
# * = called active by the depositor; i = inactive; ? = inconclusive; nt = no result given; + = active, no number; [ ] = dose if it differs, or a comment. Only some compounds are listed: those with a hit (about 22% of all), similar ones and a draw of the others. Unless noted, the call rests on the fitted dose curve; in most records, active means well fitted inhibition curve with a large enough effect; inconclusive means small, poorly fitted or top-dose-only effect, or another doubt; inactive means no such curve, though single readings can be large or run the other way.
SMILES,Shiga toxin inh,Pf growth 48h,LmPK inh,CHX counter,Pf growth 96h
c1ccc(C(c2nnnn2Cc2ccco2)N2CCN(c3nc4ccccc4s3)CC2)cc1 (centres undefined),58*,?,7%,31*,nt
Cc1ccc(NC(=O)Cc2nc(COC(=O)Cc3cccc(C(F)(F)F)c3)cs2)cc1,nt,3%,nt,nt,31%
Cc1cc(N(C)N)nc(NC(=O)NS(=O)(=O)c2ccccc2Cl)n1,21,11%,1%,16*,20%
Cc1ccc(NCC(=O)N/N=C/c2ccc(-c3cccc(C(F)(F)F)c3)o2)cc1,-7,4%,-1%,-2,-18%
CCN1CCN(c2cc3c(cc2F)c(=O)c(C(=O)O)cn3C2CC2)CC1,-8,?,-3%,-3,8.3µM*
NCCCCCCC(O)(P(=O)(O)O)P(=O)(O)O,10,nt,nt,-5,nt
COC(=O)[C@H](Cc1ccccc1)NC(=O)Cn1ccc(NC(=O)OCc2ccccc2)nc1=O,nt,11%,nt,nt,28%
c1ccc(Cc2nnc3sc(-c4ccc5c(c4)OCCO5)nn23)cc1,56,nt,6%,36*,1%
O=C(CN1CCN(S(=O)(=O)c2ccccc2)CC1)Nc1ccnn1C1CCCC1,nt,?,nt,nt,-24%
O=C(Cc1ccccc1)NCc1ccncc1,67*,48%,6%,42*,?
C[C@@]12C(=O)Nc3ccc(Br)cc3C(=O)N1[C@H]1c3cc(Cl)ccc3OC[C@@H]1[C@@H]2c1ccccc1,nt,3.7µM*,nt,nt,3.3µM*
CCOc1cc(CNCCc2c[nH]c3ccccc23)cc(Cl)c1OCC(N)=O,4,?,2%,-2,4.7µM*
COc1ccc(C(=O)Nc2ccnn2C2CCN(C(=O)c3cnsn3)CC2)cc1,54,-5%,12%,20*,34%
C=CCn1cc(/C=N\NC(=O)c2cc3c(ccc4ccccc43)o2)c2ccccc21,15,?,-8%,-4,-7%
Cc1cnc(N)c2c(=O)oc3ccccc3c12,22,nt,-1%,1,4%
Cc1cccc(Nc2nc(N)c([N+](=O)[O-])c(N3CCCC(C)C3)n2)c1 (centres undefined),-12,12µM*,3%,-4,?
COc1cccc(C(=O)Nc2cccc(C(=O)N3CCOCC3)c2)c1,2,20%,-9%,9,nt
CCCn1c(SCC(=O)Nc2ccc3c(c2)OCO3)nc2c1c(=O)n(C)c(=O)n2C,-23,1%,0%,0,10µM*
Cc1nc(SCc2cccnc2)[nH]c(=O)c1C,-2,21%,-3%,-3,11%
CCc1cc(=O)oc2c3c(cc(OCC(=O)NCCCOC)c12)OC(C)(C)CC3,4,0%,-11%,-3,0%
COc1ccc(/C=N/Nc2nc(C)cc(-c3ccccc3)n2)cc1OC,15,-6%,-3%,8,?
COc1ccc(-n2cccc2/C=C2/NC(=O)N(c3cccc(Cl)c3)C2=O)cc1,14,18%,0%,22*,72%
COc1cc(C2C(C#N)=C(N)Oc3cc(C)n(CCN4CCOCC4)c(=O)c32)cc(OC)c1OC (centres undefined),52,?,-8%,41*,nt
CSc1nnc(-c2ccccc2Cl)n1N,-16,5%,-1%,9,10µM*
COc1ccc(C(=O)Nc2sc3c(c2C(=O)NCc2ccco2)CCCC3)cc1OC,1,nt,16%,-3,3.3µM*
SMILES,Shiga toxin inh,Pf growth 48h,LmPK inh,CHX counter,Pf growth 96h
CCOC(=O)Cn1nc(-c2ccccc2)ccc1=O,4,47%,0%,14,34%
Cc1cc2oc(=O)cc(CN3CCC(C)CC3)c2cc1C,24,?,0%,20*,?
COCCn1c(SCC(=O)NCC2CCCO2)nc2c(c1=O)SCC2 (centres undefined),-2,-6%,2%,-2,-22%
COc1ccc(CNC(=O)CN2C(=O)NC(Cc3ccccc3)(c3ccccc3)C2=O)cc1OC (centres undefined),nt,?,nt,nt,15µM*
O=C(Nc1cccc(-c2ccc(N3CCOCC3)nn2)c1)c1ccc(F)cc1F,nt,60%,nt,nt,53%
Cc1oc(-c2cc(F)ccc2F)nc1CN(C)Cc1ccc2nccnc2c1,-2,?,6%,-5,2.9µM*
O=C(NCc1ccccc1)C1CCCN(C(=O)c2ccc(F)cc2)C1 (centres undefined),nt,-6%,nt,nt,-2%

# High-throughput results as filed in PubChem BioAssay.
